SKKanGAS inh: blocks kanamycin growth of S. pyogenes SKKanGAS strain. 300,000 compounds, 1.3% hits. BacTiter-Glo, 6 h. inhibition, % at 7.5 µM;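 active = mean replicate score, as percent of positive control median, at least 50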;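 note: strain carries kanamycin resistance gene driven by streptokinase promoter and grows in 40 µg/ml kanamycin; loss of luminescence reflects streptokinase promoter inhibition or plain growth inhibition; 0% = median of DMSO wells and 100% = positive control at its reference dose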
tim10-1 inh: inhibits growth of tim10-1 mutant yeast; S. cerevisiae tim10-1 ts strain growth, BacTiter-Glo, 24 h; 330,000 compounds, 2.2% hits; inhibition, % at 20 µM; AID 463190;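 active = inhibition of at least 40%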;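 note: mutant grown at 25 °C; 0% = DMSO wells with yeast and 100% = wells holding no yeast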
TIM10 inh: inhibits growth of TIM10 yeast strain. S. cerevisiae TIM10 strain growth, BacTiter-Glo luminescence, 24 h. inhibition, % at 10 µM. 330,000 compounds, 1.4% hits;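 active = inhibition of 40% or more at the single tested concentration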;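 note: wild-type TIM10 isogenic control strain grown at permissive 25 °C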
PfHsp90 set2: inhibits growth of yeast expressing Plasmodium falciparum Hsp90. S. cerevisiae expressing PfHsp90, BacTiter-Glo ATP, 48 h; yeast lacking PDR1 and PDR3 efflux regulators. inhibition, % at 9.4 µM. 310,000 compounds, 0.32% hits;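 active = every replicate shows inhibition above about 80%, whatever the replicate mean, limit read from the data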;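 note: 0% = DMSO neutral controls and 100% = 20 µM radicicol positive controls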
tim23-1 inh: tim23-1 yeast growth inhibition; S. cerevisiae tim23-1 growth, BacTiter-Glo luminescence, 24 h; inhibition, % at 20 µM; 330,000 compounds, 1.3% hits; AID 463212;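 active = growth inhibition of the mutant yeast at or above 50%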;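 note: temperature-sensitive mutant grown at 25 °C; plate controls were DMSO-treated mutant yeast for no effect and medium wells lacking yeast for full effect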
tim10-1 conf: tim10-1 yeast growth inhibition, confirmed | shares compounds with tim10-1 inh | S. cerevisiae tim10-1 ts strain growth, BacTiter-Glo, 24 h | inhibition, % at 20 µM | 7,400 compounds, 56% hits | AID 463213;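 active = inhibition of yeast growth at or above a set limit in either of two repeat tests at 20 µM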;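 note: tim10-1 mutant grown at permissive 25 °C to find synthetic lethal compounds; 0% = DMSO yeast wells and 100% = medium wells without yeast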
TIM10 conf: TIM10 yeast growth inhibition, confirmed. shares compounds with TIM10 inh. S. cerevisiae tim10 strain growth, BacTiter-Glo luminescence, 24 h. inhibition, % at 10 µM. 4,600 compounds, 63% hits;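 active = inhibition of yeast growth at or above a set limit in either of two replicates at 10 µM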;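 note: this counterscreen used the strain with wild-type TIM10; 0% = yeast with DMSO and 100% = medium wells lacking yeast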
An asterisk follows results filed as active; / = not tested or not shown. Only some compounds are listed: those with a hit (about 4.4% of all), similar ones and a draw of the others.

SMILES | SKKanGAS inh | tim10-1 inh | TIM10 inh | PfHsp90 set2 | tim23-1 inh | tim10-1 conf | TIM10 conf
CC(C1CC1)N(Cc1ccccc1)C(=S)Nc1ccccc1 (stereo not drawn) | -11 | 42* | 42* | 22 | 36 | 30 | 40*
Cc1ccc(SCCNC(=S)Nc2ccccc2)cc1 | 5 | 29 | 33 | / | 44 | / | /
COc1ccc2cc3cc(C(=O)NCCCN4CCOCC4)oc3nc2c1 | 14 | 58* | 79* | 24 | 45 | 67* | 81*
CC(C)(C)NC(=S)NC(=O)C12CCC3CC(CC(C3)C1)C2 | 16 | 44* | 49* | -3 | 34 | 32* | 36*
CCOc1cc(/C=C2/N=C(c3ccc4c(c3)OCO4)OC2=O)ccc1OC(C)=O | / | 34 | 30 | -8 | 33 | / | /
CC(=O)c1ccc(N(CC(=O)NC2CCCCC2)C(=O)CNC(=O)c2cccs2)cc1 | 2 | -12 | -12 | -17 | 8 | / | /
CCC1CCC2(CC1)NC(=O)N(CC(=O)NCc1ccccc1Cl)C2=O (stereo not drawn) | / | 0 | -3 | / | -2 | / | /
Cc1ccc(N2C(=O)CC(Sc3nc4ccccc4o3)C2=O)cc1Cl (stereo not drawn) | 2 | 59* | 50* | / | 35 | 43* | 34*
O=C1NC[C@H](Cc2ccccc2)N(CC2CCN(CCCCc3ccccc3)CC2)C1=O | / | / | / | -9 | / | / | /
COC(=O)C1=NN(c2ccccc2)C2(S1)SC(C(C)=O)=C(C)N2c1ccccc1 (stereo not drawn) | -3 | 33 | 25 | 1 | 31 | / | /
CCOC(=O)/C(=C/c1c(C)n(C)c2ccc([N+](=O)[O-])cc12)C(C)=O | -2 | 58* | 54* | 10 | 49 | 37* | 40*
O=C(CCl)c1ccc2c(c1)CCN2C(=O)C1CCCCC1 | -7 | 62* | 76* | / | 35 | 36* | 65*
CC(C)c1ccccc1NC(=S)NC(C)c1ccccc1 (stereo not drawn) | -10 | 42* | 42* | 9 | 40 | 23 | 17
CN1c2ccccc2Oc2nnc(N3CCN(Cc4ccccc4)CC3)cc21 | 6 | 41* | 75* | -2 | 47 | 54* | 44*
O=C(Nc1cccc(S(=O)(=O)N2CCCC2)c1)c1ccco1 | / | 14 | 3 | 17 | 23 | / | /
CCC1CSC(Nc2ccc(C(=O)/C=C/c3ccc(Oc4ccccc4)cc3)cc2)=N1 (stereo not drawn) | 35 | 3 | -11 | -15 | 11 | / | /
CO[C@H]1/C=C/O[C@@]2(C)Oc3c(C)c(O)c4c(O)c(c(C=NN5CCN(C)CC5)c(O)c4c3C2=O)NC(=O)/C(C)=C\C=C\[C@H](C)[C@H](O)[C@@H](C)[C@@H](O)[C@@H](C)[C@H](OC(C)=O)[C@@H]1C | / | 14 | 2 | -32 | 12 | / | /
CCN1CCN(CCC(=O)Nc2ccccc2C)CC1 | -3 | -4 | -6 | 1 | 6 | / | /
N#CC1(C#N)CC(C=O)=C(N)C1(C#N)CC(=O)C12CC3CC(CC(C3)C1)C2 (stereo not drawn) | 9 | 40* | 48* | 22 | 48 | 48* | 40*
COc1cc(C(=O)/C=C/c2cccnc2)c([N+](=O)[O-])cc1OC | 9 | 42* | 41* | -13 | 38 | 39* | 33*
Cc1cc2ccccn2c1C(=O)c1ccc([N+](=O)[O-])o1 | 9 | 46* | 77* | / | 0 | 30 | 91*
COC(=O)COc1ccc(-c2ccc(F)cc2)cc1C=O | -5 | 62* | 74* | 11 | 39 | 65* | 80*
COc1cc(NC(=O)C2CC(c3c(F)cccc3Cl)=NO2)c(OC)cc1Cl (stereo not drawn) | 31 | 12 | -4 | -40 | 26 | / | /
COc1ccc2nc3oc(C(=O)NC4CCN(Cc5ccccc5)CC4)cc3cc2c1 | / | 52* | 74* | 6 | 34 | 50* | 44*
CCOC(=O)c1ccc(S(=O)(=O)NNC(=O)Cc2csc(C)n2)cc1 | / | -7 | -3 | -6 | -13 | / | /
SMILES | SKKanGAS inh | tim10-1 inh | TIM10 inh | PfHsp90 set2 | tim23-1 inh | tim10-1 conf | TIM10 conf
Cc1ccc(S(=O)(=O)CCC(=O)OCC(=O)Nc2cc(S(=O)(=O)N3CCOCC3)ccc2Cl)cc1 | / | / | / | 29 | / | / | /
O=C(Cc1c(F)cccc1Cl)NNC(=O)Nc1ccc2c(c1)OCO2 | -1 | -2 | -6 | -43 | 4 | / | /
CC(=O)Oc1ccc(/C=C2\N=C(C3CCCCC3)OC2=O)cc1 | -3 | 46* | 56* | -21 | 44 | 46* | 41*
O=C(Nc1cc(C(F)(F)F)ccc1-n1cncn1)c1ccc(Br)cc1 | 2 | 19 | 29 | -1 | 18 | / | /
CC(C)CN(C(=O)COC(=O)c1ccccc1NCc1ccco1)c1c(N)n(Cc2ccccc2)c(=O)[nH]c1=O | 34 | 0 | 1 | 15 | 10 | / | /
Cc1cc2ncn(-c3ncnc4sc5c(c34)CCC(C)C5)c2cc1C (stereo not drawn) | 3 | 50* | 52* | -50 | 47 | 45* | 45*
Cc1cc(-c2nnc(CCC(=O)NC(C)(C)C34CC5CC(CC(C5)C3)C4)o2)no1 | -1 | 38 | 14 | 40 | 41 | / | /
O=C(NC1CCCc2c1cnn2-c1ccc(F)cc1F)c1ccccc1N1CCOCC1 (stereo not drawn) | 0 | 7 | -27 | -29 | -4 | / | /
Cc1ccc2c(c1)/C(=C/c1ccccc1)C(=O)N2 | -10 | 55* | 49* | -99 | 24 | 39* | 62*
O=C(COc1ccccc1)NC(=S)N1CCc2ccccc21 | 11 | 43* | 41* | -6 | 43 | 18 | -23
Cc1ccc(N/N=C(\Cc2nc3ccccc3[nH]2)c2ccccc2)cc1 | / | / | / | -35 | / | / | /
COc1ccc2c(=O)c(-c3cnn(-c4ccccc4)c3)c(C)oc2c1 | -5 | 48* | 70* | 11 | 46 | 29 | 65*
Cc1c(Cl)ccc2sc(NC(=O)c3ccco3)nc12 | 3 | -4 | 13 | -10 | 8 | / | /
COC(=O)c1ccccc1NC(=S)NC(=O)COc1ccccc1Cl | 17 | 42* | 42* | / | 34 | 24 | 32
Cc1[nH]nc(-c2ccc(O)cc2O)c1Oc1ccccc1 | -8 | -4 | -6 | -12 | 20 | / | /
COc1ccc(/C=C/C(=O)C23CC4CC(CC(C4)C2)C3)cc1CN1CCOCC1 | 3 | 46* | 46* | 12 | 38 | 38* | 36*
CCOC(=O)c1sc(N2C(=O)C(O)=C(C(=O)c3ccc(C)o3)C2c2ccc(OC)c(OC)c2)nc1C (stereo not drawn) | 32 | 11 | 15 | 9 | 9 | / | /
O=C(Cc1ccc(Cl)cc1)OCC(=O)N1CCCCCC1 | / | -5 | -7 | 17 | 14 | / | /
CCC1=C(c2ccc(C)cc2)S(=O)(=O)N=C1N1CCC(C(=O)NCCCN2CCCCC2C)CC1 (stereo not drawn) | -3 | -2 | -2 | 18 | -5 | / | /
COc1ccc(NS(=O)(=O)c2cc(NC(=O)COc3ccc(OC)cc3)ccc2N2CCOCC2)cc1 | / | 25 | 12 | -3 | 18 | / | /
CCS(=O)(=O)N1Cc2ccccc2CC1C(=O)NC(C)C12CC3CC(CC(C3)C1)C2 (stereo not drawn) | 1 | 41* | 47* | -13 | 35 | 30* | -17
Nc1cc(Cl)ccc1C(=O)OCC(=O)N1CCCCCC1 | / | -34 | -15 | -25 | -7 | / | /
CCCC(=O)NC(c1ccc(N(C)C)cc1)c1c(O)ccc2ccccc12 (stereo not drawn) | 4 | 33 | 22 | 22 | 21 | / | /
